This is part of a sample that, as a whole, favours compounds with a hit. Of some 83,000 tested, about 20% had one in any assay.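 Single-concentration screen, 48 h exposure, 96-well plates. Endpoint: percent growth. Below 10 = active.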 A number with no mark means an inactive call.

This assay deals with U251 CNS. Put plainly: NCI-60 one-dose screen, 48 h (100 = growth as untreated, 0 = no growth, -100 = all killed). The note with it: 10 µM unless noted.
For `COc1ccc2nc(C)cc(Sc3nc4ccccc4s3)c2c1`, the growth was 39.6%.
The same measure for `CCN(CC)CCCC(C)Nc1ccnc2ccc(Oc3ccccc3)cc12` (stereo unspecified): 63.5%; for `FC(F)(F)c1nn[nH]n1`: 99.5%; for `CC(C)c1nc2ccccc2n1CC(=O)N/N=C/c1cccc(O)c1`: 103%.
For the compound `O=c1c2cc(Br)cc(Br)c2nc(-c2ccc(Cl)cc2)n1/N=C\c1ccccc1F`, the growth is 55.1%.
Consider `C=CCN(CC#N)CC=C`, for which the growth is 100%.
The same measure for `COC(=O)[C@@H](Cc1c[nH]c2ccccc12)NC(=O)/C=C/c1ccccc1`: 14.2%; for `CCOC(=O)C(CCCCC(NC(C)=O)(C(=O)OCC)C(=O)OCC)(NC(C)=O)C(=O)OCC`: 104%.
The same measure for `COc1ccc(-c2cnnn2-c2nonc2-n2cccc2)cc1`: 22.1%.
For `CSC1=N/C(=C\c2cccc(OCc3ccc(Cl)cc3)c2)C(=O)N1`, the growth was 84.5%.
The same measure for `COc1ccc([C@H]2c3[nH]c4ccccc4c3C[C@H]3C(=O)N(CCCCCCC(=O)NO)CC(=O)N23)cc1`: 30.4%.
With `c1csc(-c2cnc3nonc3n2)c1`, the growth was 88%.
The same measure for `CC1(C)CN(CCNc2nccc(-c3c(-c4cccc(O)c4)nc4sccn34)n2)S(=O)(=O)N1`: 74%; for `COc1cc(C2CC(c3ccc(Cl)cc3)=NN2C(C)=O)ccc1Oc1ccnc2cc(Cl)ccc12` (stereo unspecified): 43.8%.
In the case of `CN(C)CCCn1c(=O)c2cc([N+](=O)[O-])ccc2c2cnc3[nH]ccc3c21`, the growth is 57.4%.
On to `CN(C)N1C(=O)c2c(Cl)c(Cl)c(Cl)c(Cl)c2C1=O`, for which the growth was 102%.

The values above are taken from PubChem BioAssay (NCI).
